Experimental findings from PubChem BioAssay are described below.

Values without a mark were called inactive. For some assays here: Measured potencies and affinities stand elsewhere. Activity calls are given as the source filed them. Unless noted, the rule behind the calls is not given here.

Assay [1] in a line: antimalarial activity against Dd2 strain (AID 2302;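 active = growth inhibition above 50% at the single 2 µM test dose, taken to imply half-maximal potency below 2 µM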;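 note: 0% = DMSO untreated growth and 100% = chloroquine plus artemisinin killed control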). Conditions: P. falciparum Dd2 in RBCs, LDH growth readout, 72 h; at 2 µM; stronger effect = higher value.
The nature of assay [2]: HepG2 cytotoxicity, primary screen, cytotoxicity control for P. falciparum antimalarial project, cell-based, ATP luminescence (AID 2303;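 active = inhibition above 50%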;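 note: 0% = DMSO wells and 100% = digitonin-killed cells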). To be noted: HepG2 viability, 24-48 h, at 10 µM, stronger effect = higher value.
Assay [3] addresses L-lactate dehydrogenase (Plasmodium falciparum (isolate CDC / Honduras)) (UniProt Q27743). Briefly: PfLDH activity inhibition – cell lysate, 3D7 strain, counter-screen for P. falciparum growth inhibition project (AID 2304).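 Note: 0% = vehicle and 100% = reference inhibitor.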 Conditions: P. falciparum 3D7 crude extract, LDH APAD/NBT absorbance; at 2 µM; stronger effect = higher value. For orientation: Counterscreens check selectivity or assay interference.

Assay [4] in a line: inhibition of 3D7 malaria parasite growth – strain 3D7 (AID 2306).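 Note: 0% = DMSO wells and 100% = chloroquine plus artemisinin control wells.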 Conditions: P. falciparum 3D7 erythrocytic growth, LDH absorbance, 72 h; at 2 µM; stronger effect = higher value.
The target in assay [5] is Calcium-dependent protein kinase 1 (Plasmodium falciparum (isolate 3D7)) (UniProt P62344). As to the kind of experiment: PfCDPK1 kinase inhibitors, biochemical, TCAMS library (AID 1159585; cut-off not given, nearly all actives have IC50 up to about 0.98 µM;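 note: inhibitors leave more ATP so luminescence rises with inhibition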). Conditions: recombinant PfCDPK1, Kinase-Glo ATP depletion luminescence.
Calcium-dependent protein kinase 1 (Plasmodium falciparum (isolate 3D7)), sequence (P62344 whole entry, looked up): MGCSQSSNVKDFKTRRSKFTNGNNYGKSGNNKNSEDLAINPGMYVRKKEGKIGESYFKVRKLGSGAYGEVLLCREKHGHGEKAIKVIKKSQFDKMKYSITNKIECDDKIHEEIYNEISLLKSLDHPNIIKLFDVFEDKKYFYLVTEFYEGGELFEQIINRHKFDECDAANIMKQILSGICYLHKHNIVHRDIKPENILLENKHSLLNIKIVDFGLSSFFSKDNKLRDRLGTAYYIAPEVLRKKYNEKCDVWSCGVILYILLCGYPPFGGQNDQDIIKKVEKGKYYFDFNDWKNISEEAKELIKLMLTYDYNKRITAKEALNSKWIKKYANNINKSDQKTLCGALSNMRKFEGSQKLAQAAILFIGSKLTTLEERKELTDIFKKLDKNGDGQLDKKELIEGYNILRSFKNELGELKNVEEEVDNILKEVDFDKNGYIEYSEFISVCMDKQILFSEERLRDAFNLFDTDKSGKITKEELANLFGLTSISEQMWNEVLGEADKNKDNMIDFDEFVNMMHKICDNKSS
Assay [6] deals with Plasmodium falciparum protein kinase 6 (PK6, PF3D7_1337100) (UniProt Q8IDW1). Briefly: PfPK6 kinase inhibitors, biochemical, TCAMS library (AID 1159586). To be noted: recombinant PfPK6, Kinase-Glo ATP depletion luminescence. For orientation: In Kinase-Glo more light means more ATP remaining.
Plasmodium falciparum protein kinase 6 (PK6, PF3D7_1337100), sequence (Q8IDW1 1-305): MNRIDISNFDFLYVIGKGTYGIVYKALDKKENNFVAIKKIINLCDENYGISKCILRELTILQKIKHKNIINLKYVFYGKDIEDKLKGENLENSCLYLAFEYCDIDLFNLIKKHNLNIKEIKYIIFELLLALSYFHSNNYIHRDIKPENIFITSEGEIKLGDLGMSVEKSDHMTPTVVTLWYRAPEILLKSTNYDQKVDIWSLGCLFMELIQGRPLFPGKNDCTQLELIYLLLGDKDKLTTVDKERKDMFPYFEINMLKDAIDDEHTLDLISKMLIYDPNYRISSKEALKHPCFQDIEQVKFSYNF
The target in assay [7] is Protein kinase 7 (PK7), Plasmodium falciparum 3D7 (PF3D7_0213400) (UniProt Q7YTF7). As to the kind of experiment: inhibition of Plasmodium PK7 catalytic activity – biochemical, TCAMS antimalarial set, Kinase-Glo luminescence (AID 1159587). Conditions: recombinant PfPK7, Kinase-Glo ATP depletion luminescence.
Protein kinase 7 (PK7), Plasmodium falciparum 3D7 (PF3D7_0213400), sequence (Q7YTF7 1-343): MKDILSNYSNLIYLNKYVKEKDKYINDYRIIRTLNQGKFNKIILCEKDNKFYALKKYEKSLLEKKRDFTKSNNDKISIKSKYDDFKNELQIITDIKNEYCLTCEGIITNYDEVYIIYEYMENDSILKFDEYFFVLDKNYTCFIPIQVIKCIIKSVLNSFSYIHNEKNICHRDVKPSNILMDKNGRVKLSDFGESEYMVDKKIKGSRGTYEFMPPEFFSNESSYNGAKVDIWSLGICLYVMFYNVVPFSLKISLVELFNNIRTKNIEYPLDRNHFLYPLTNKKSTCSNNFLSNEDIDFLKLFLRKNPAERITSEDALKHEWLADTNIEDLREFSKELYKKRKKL
Assay [8] has as its target Calcium-dependent protein kinase 4 (Plasmodium falciparum (isolate 3D7)) (UniProt Q8IBS5). As to the kind of experiment: PfCDPK4 kinase inhibitors, biochemical, TCAMS library (AID 1159588; cut-off not given, nearly all actives have IC50 up to about 0.91 µM). To be noted: recombinant PfCDPK4, Kinase-Glo ATP depletion luminescence.

L-lactate dehydrogenase (Plasmodium falciparum (isolate CDC / Honduras)), sequence (Q27743 whole entry, looked up): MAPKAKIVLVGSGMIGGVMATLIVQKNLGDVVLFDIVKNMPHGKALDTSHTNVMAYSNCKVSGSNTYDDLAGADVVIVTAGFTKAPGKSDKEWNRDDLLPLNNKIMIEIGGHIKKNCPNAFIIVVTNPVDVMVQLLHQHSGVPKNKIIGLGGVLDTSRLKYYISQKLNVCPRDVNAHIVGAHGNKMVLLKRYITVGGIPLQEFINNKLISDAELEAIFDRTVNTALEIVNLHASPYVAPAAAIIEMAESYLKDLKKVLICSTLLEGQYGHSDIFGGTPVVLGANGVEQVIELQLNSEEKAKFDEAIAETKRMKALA
Calcium-dependent protein kinase 4 (Plasmodium falciparum (isolate 3D7)), sequence (Q8IBS5 whole entry, looked up): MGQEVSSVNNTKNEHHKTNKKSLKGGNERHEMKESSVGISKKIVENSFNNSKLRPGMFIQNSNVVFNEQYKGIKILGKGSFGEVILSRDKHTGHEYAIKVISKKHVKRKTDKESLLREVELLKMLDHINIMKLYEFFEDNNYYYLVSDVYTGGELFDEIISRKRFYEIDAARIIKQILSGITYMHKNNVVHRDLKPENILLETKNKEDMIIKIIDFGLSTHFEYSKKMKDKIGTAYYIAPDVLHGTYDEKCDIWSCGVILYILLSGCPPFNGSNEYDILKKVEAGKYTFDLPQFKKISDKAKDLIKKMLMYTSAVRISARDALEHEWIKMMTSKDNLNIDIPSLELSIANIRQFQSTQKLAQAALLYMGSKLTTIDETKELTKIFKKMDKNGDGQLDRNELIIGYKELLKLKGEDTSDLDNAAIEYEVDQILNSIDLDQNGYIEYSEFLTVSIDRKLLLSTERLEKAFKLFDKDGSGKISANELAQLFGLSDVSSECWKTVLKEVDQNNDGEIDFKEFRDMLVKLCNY

One may read the inhibition as the drop in the measured response relative to a control, in per cent. With `Cc1cccc2[nH]c(-c3cccc(-c4cccc(CNCc5ccccc5)c4)c3)nc12`, the growth inhibition was 56% (active) in assay [1] and 101% (active) in assay [4]. In addition, the inhibition is 3% in assay [2] and -1% in assay [3]. The result in assay [5], in assay [6], in assay [7] and in assay [8] was inactive.
`Cc1cnccc1/C=C/c1cccc(OCCN2CCc3ccc(S(C)(=O)=O)cc3CC2)c1`: the growth inhibition in assay [1] was 80% (active); in assay [4], 93% (active). The inhibition in assay [2] was 9%; in assay [3] it was -4%. The outcome in assay [5], in assay [6], in assay [7] and in assay [8] was inactive.
Consider `CCOC(=O)NC1=NC(C)(C)N(OCc2cccc3c2ccc2ccccc23)C(NC(=O)OCC)=N1`, for which the growth inhibition in assay [1] was 3%; in assay [4], 98% (active). Also, the inhibition in assay [2] is 3%; in assay [3], 4%. Besides, the outcome in assay [5], in assay [6], in assay [7] and in assay [8] was inactive.
As to `COc1ccc2nccc(NN=Cc3ccc(Cl)cc3)c2c1`, the growth inhibition was 72% (active) in assay [1] and 101% (active) in assay [4]. Moreover, the inhibition in assay [2] is 9%; in assay [3], -1%. The result in assay [5], in assay [6], in assay [7] and in assay [8] was inactive.
As for `O=C(Nc1ccc(-c2cccc(-c3nc4ccc(C(F)(F)F)cc4[nH]3)c2)cc1)Nc1ccc(Cl)c(Cl)c1`, the figures for the growth inhibition in assay [1] and in assay [4] were 23% and 98% (active), respectively. Besides, the inhibition in assay [2] is 42%; in assay [3] it was 7%. Also, the outcome in assay [5], in assay [6], in assay [7] and in assay [8] was inactive.
As for `COc1ccc2ccccc2c1C=NNc1ccnc2ccc(F)cc12`, the growth inhibition was 10% in assay [1] and 87% (active) in assay [4]. Moreover, the inhibition was 11% in assay [2] and -2% in assay [3]. For the same compound, the outcome in assay [5], in assay [6], in assay [7] and in assay [8] was inactive.
Regarding `Cc1nc2ccc3nc(NC(=O)c4ccno4)sc3c2s1`, the growth inhibition in assay [1] is 97% (active); in assay [4], 99% (active). Also, the inhibition in assay [2] was 6%; in assay [3] it was 1%. Moreover, the result in assay [5], in assay [6], in assay [7] and in assay [8] was inactive.
Consider `CCOC(=O)NOC(C(=O)O)c1ccccc1` (configuration not stated), for which the growth inhibition in assay [1] was 17%; in assay [4] it was 99% (active). Further, the inhibition in assay [2] is 4%; in assay [3] it was -1%. In addition, the outcome in assay [5], in assay [6], in assay [7] and in assay [8] was inactive.
On to `COc1ccc(-c2nc3ccc(C)nc3nc2-c2ccc(OC)cc2)cc1`, for which the results for the growth inhibition in assay [1] and in assay [4] were -2% and 91% (active), respectively. Besides, the inhibition in assay [2] and in assay [3] was 4% each time. The result in assay [5], in assay [6], in assay [7] and in assay [8] was inactive.
For the compound `CCOc1ccccc1NC(=O)C(Sc1nc(C)cc(C)c1C#N)c1ccccc1` (configuration not stated), the growth inhibition in assay [1] is 98% (active); in assay [4] it was 99% (active). The inhibition is -1% in assay [2] and -3% in assay [3]. For the same compound, the result in assay [5], in assay [6], in assay [7] and in assay [8] was inactive.
Consider `CCCCN(Cc1cccc(C(F)(F)F)c1Cl)c1ccc(C(O)(C(F)(F)F)C(F)(F)F)cc1`, for which the figures for the growth inhibition in assay [1] and in assay [4] were 55% (active) and 91% (active), respectively. The inhibition was 10% in assay [2] and -3% in assay [3]. The result in assay [5], in assay [6], in assay [7] and in assay [8] was inactive.
In the case of `CC(=O)Nc1ncc(C(=O)Nc2ccc(-c3cccc(-c4nc5ccc(C(F)(F)F)cc5[nH]4)c3)cc2)s1`, the growth inhibition in assay [1] was 92% (active); in assay [4], 101% (active). In addition, the inhibition is 79% (active) in assay [2] and 3% in assay [3]. In addition, the outcome in assay [5], in assay [6], in assay [7] and in assay [8] was inactive.
In the case of `O=C(NC1CCC(CCN2Cc3cccc(F)c3C2)CC1)c1cccc(-c2cccnc2)c1` (configuration not stated), the growth inhibition in assay [1] is 82% (active); in assay [4], 98% (active). In addition, the inhibition in assay [2] was 16%; in assay [3], -2%. Moreover, the result in assay [5], in assay [6], in assay [7] and in assay [8] was inactive.
With `Cc1ccc(O)c(CN2CCCC(COC(c3ccc(F)cc3)c3ccc(F)cc3)C2)c1` (configuration not stated), the growth inhibition in assay [1] and in assay [4] was 98% (active) in each case. For the same compound, the inhibition in assay [2] is 19%; in assay [3] it was 0%. The outcome in assay [5], in assay [6], in assay [7] and in assay [8] was inactive.
Consider `OCc1ccc(-c2cncc(Nc3ccc(F)c(Cl)c3)c2)cc1`, for which the growth inhibition is 99% (active) in assay [1] and 92% (active) in assay [4]. The inhibition in assay [2] was 2%; in assay [3], -2%. Also, the outcome in assay [5], in assay [6], in assay [7] and in assay [8] was inactive.
For the compound `CN(C)c1ccc(-c2csc(C(=O)NC3CCN(CCC(C)(C)C)C3)c2)cc1` (configuration not stated), the growth inhibition was 36% in assay [1] and 95% (active) in assay [4]. The inhibition in assay [2] is 20%; in assay [3], 2%. Also, the result in assay [5], in assay [6], in assay [7] and in assay [8] was inactive.
`OCCNc1nc(Nc2ccc(Cl)cc2)nc2ccccc12`: the growth inhibition in assay [1] was 99% (active); in assay [4], 102% (active). Moreover, the inhibition in assay [2] is 30%; in assay [3], -1%. The outcome in assay [5], in assay [6], in assay [7] and in assay [8] was inactive.
`CCN(CC)C(=O)c1cnc(-c2ccccc2)nc1Oc1cccc(Cl)c1`: the growth inhibition in assay [1] was 40%; in assay [4], 92% (active). Moreover, the inhibition in assay [2] is -7%; in assay [3], -3%. The result in assay [5], in assay [6], in assay [7] and in assay [8] was inactive.
For the compound `CCOC(=O)CNC(=O)c1cc(=O)c2ccccc2o1`, the values for the growth inhibition in assay [1] and in assay [4] were -4% and 99% (active), respectively. Further, the inhibition in assay [2] was 22%; in assay [3], -4%. In addition, the result in assay [5], in assay [6], in assay [7] and in assay [8] was inactive.
